Experimental data taken from ChEMBL document CHEMBL4513149, “CO-ADD screening of MMV (CH) - MMV compounds” (2021).
Measured potencies and affinities stand elsewhere.

tested on: Klebsiella pneumoniae; conditions: Concentration 20 uM; ASSAY_TEST Inhibition of Bacterial Growth; detection method Absorption (OD600); MEDIA CAMHB; plate type 384well; NBS; CORNING #3640; time 18 hr

| SMILES | Inhibition [%] |
| --- | --- |
| CC1=NN(c2nc3ccccc3s2)C(=O)C1Cc1cccc2ccccc12 (stereo not given) | 10.99 |
| O=C(NC1CC1)c1ccc(N2CCC(Cc3ccccc3)CC2)nc1 | 19.39 |
| O=C(Nc1cccc(Cl)c1)c1cnc(N2CCN(c3ccncc3)CC2)c(Cl)c1 | 13.15 |
| Nc1ncnc2c1ncn2C[C@@H](O)[C@@H](O)C(=O)O [ERITADENINE] | 17.23 |
| COc1ccc(CCN2CCC(NCc3cccc(N(C)C)c3)CC2)cc1 | 7.89 |
| CNC(=O)C1Cc2c([nH]c3cc(Cl)ccc23)C2(CCN(CCc3ccccc3)CC2)N1 (stereo not given) | 10.39 |
| O=C(C1CCN(c2nnc(-n3cccc3)s2)CC1)N1CCC(Cc2ccccc2)CC1 | 11.79 |
| CC(C)NCC(=O)Nc1cccc(C(=O)Nc2cccc(C(F)(F)F)c2)c1 | 10.29 |
| CC(=O)Nc1ccc(NC(=O)c2cc(-c3cc(Cl)ccc3O)n[nH]2)cc1 | -16.31 |
| O=C(NC1CCN(c2ccnc3ccccc23)C1)c1cccc(C(F)(F)F)c1 (stereo not given) | 12.02 |
| O=C(c1ccc(F)cc1)N(CCNc1ccccc1)c1ccccc1 | 12.15 |
| COc1ccccc1C(C)NCC(=O)Nc1cc(C(F)(F)F)ccc1Cl (stereo not given) | 14.48 |
| COc1ccc(C2=NN(C3CCCCCC3)C(=O)C2(C)C)cc1OCCCCOc1ccc(-c2nn[nH]n2)cc1 | 0.76 |
| O=C(C(Cc1c[nH]c2ccccc12)NS(=O)(=O)c1ccc(Cl)cc1)N1CCCCC1 (stereo not given) | 4.11 |
| COc1ccc(C2(C(=O)Nc3ccc(Br)cc3)CCCC2)cc1 | 17.05 |
| CCC(C)NC(=O)c1ccc(NC(=O)C2(c3ccccc3)CCCC2)cc1 (stereo not given) | 1.96 |
| CN(C)c1cc(NC(=O)Nc2ccccc2)c2ccccc2n1 | -9.89 |
| CNC(=O)C1Cc2ccccc2N1C(=O)Cc1ccc(F)cc1 (stereo not given) | 8.26 |

| SMILES | Inhibition [%] |
| --- | --- |
| CCOc1ccccc1C(=O)Nc1cccc(-c2nc3ncccn3c2C)c1 | 11.04 |
| NS(=O)(=O)c1cccc(-c2ccc3ncc(N4CCOCC4)nc3c2)c1 | 17.56 |
| CC(=O)N(CCN(C(=O)c1ccc(F)cc1)c1ccccc1)c1ccccc1 | 8.37 |
| Cc1ccc(Oc2ccc(NC(=O)CNc3ccccc3N3CCCC3=O)cc2)cc1 | 9.79 |
| CC(Oc1cccc(Cl)c1)C(=O)Nc1ccc2oc(-c3ccncc3)nc2c1 (stereo not given) | 9.56 |
| Cc1ccc(C(=O)Nc2ccc(S(=O)(=O)O)c3cc(S(=O)(=O)O)cc(S(=O)(=O)O)c23)cc1NC(=O)c1cccc(NC(=O)Nc2cccc(C(=O)Nc3cc(C(=O)Nc4ccc(S(=O)(=O)O)c5cc(S(=O)(=O)O)cc(S(=O)(=O)O)c45)ccc3C)c2)c1 [SURAMIN] | 17.11 |
| O=C(C1CCN(c2cc(-n3cccc3)ncn2)CC1)N1CCc2ccccc2C1 | -8.74 |
| Cc1nnc(NCc2cccc(Cl)c2)c2ccccc12 | 13.85 |
| O=C(Nc1cnc2ccccc2c1)c1cccc(-n2cnnn2)c1 | 8.59 |
| OCc1ccc(-c2cncc(Nc3cccc(Cl)c3)c2)cc1 | 12.75 |
| COc1cccc2c(C)nc(N=C(N)N)nc12.O=C(O)C(F)(F)F.O=C(O)C(F)(F)F | 9.38 |
| COc1ccc2nc(C)cc(OCC(=O)Nc3ccccc3OC)c2c1 | 17.25 |
| CC(C)(C)OC(=O)N1CCC(Cn2nc(-c3cnc4ccccc4c3)c3c(N)ncnc32)CC1 | 15.77 |
| O=C(NCCN1CCCC1)c1cc(NCCN2CCOCC2)nc2ccc(Cl)cc12 | 16.49 |
| c1cc(C2=NCCN2)cc(-c2cc(-c3ccc(C4=NCCN4)cc3)no2)c1 | 11.59 |
| Cl.O[C@@H](c1cc(C(F)(F)F)nc2c(C(F)(F)F)cccc12)[C@H]1CCCCN1 | -6.56 |
| CC(Oc1ccccc1)C(=O)Nc1nc(-c2ccccn2)cs1 (stereo not given) | -2.79 |

tested on: Candida albicans; conditions: 20 µM

| SMILES | Inhibition [%] |
| --- | --- |
| CC1=NN(c2nc3ccccc3s2)C(=O)C1Cc1cccc2ccccc12 (stereo not given) | 19.6 |
| O=C(NC1CC1)c1ccc(N2CCC(Cc3ccccc3)CC2)nc1 | 4.1 |
| O=C(Nc1cccc(Cl)c1)c1cnc(N2CCN(c3ccncc3)CC2)c(Cl)c1 | 2.09 |
| Nc1ncnc2c1ncn2C[C@@H](O)[C@@H](O)C(=O)O [ERITADENINE] | 3.88 |
| COc1ccc(CCN2CCC(NCc3cccc(N(C)C)c3)CC2)cc1 | 3.48 |
| CNC(=O)C1Cc2c([nH]c3cc(Cl)ccc23)C2(CCN(CCc3ccccc3)CC2)N1 (stereo not given) | 3.22 |
| O=C(C1CCN(c2nnc(-n3cccc3)s2)CC1)N1CCC(Cc2ccccc2)CC1 | 4.63 |
| CC(C)NCC(=O)Nc1cccc(C(=O)Nc2cccc(C(F)(F)F)c2)c1 | 3.29 |
| CC(=O)Nc1ccc(NC(=O)c2cc(-c3cc(Cl)ccc3O)n[nH]2)cc1 | 54.8 |
| O=C(NC1CCN(c2ccnc3ccccc23)C1)c1cccc(C(F)(F)F)c1 (stereo not given) | 3.54 |
| O=C(c1ccc(F)cc1)N(CCNc1ccccc1)c1ccccc1 | 5.49 |
| COc1ccccc1C(C)NCC(=O)Nc1cc(C(F)(F)F)ccc1Cl (stereo not given) | 1.66 |
| COc1ccc(C2=NN(C3CCCCCC3)C(=O)C2(C)C)cc1OCCCCOc1ccc(-c2nn[nH]n2)cc1 | 5.32 |
| O=C(C(Cc1c[nH]c2ccccc12)NS(=O)(=O)c1ccc(Cl)cc1)N1CCCCC1 (stereo not given) | 2.45 |
| COc1ccc(C2(C(=O)Nc3ccc(Br)cc3)CCCC2)cc1 | 4.64 |
| CCC(C)NC(=O)c1ccc(NC(=O)C2(c3ccccc3)CCCC2)cc1 (stereo not given) | 3.52 |
| CN(C)c1cc(NC(=O)Nc2ccccc2)c2ccccc2n1 | 5.61 |
| CNC(=O)C1Cc2ccccc2N1C(=O)Cc1ccc(F)cc1 (stereo not given) | 3.31 |

| SMILES | Inhibition [%] |
| --- | --- |
| CCOc1ccccc1C(=O)Nc1cccc(-c2nc3ncccn3c2C)c1 | 6.34 |
| NS(=O)(=O)c1cccc(-c2ccc3ncc(N4CCOCC4)nc3c2)c1 | 4.12 |
| CC(=O)N(CCN(C(=O)c1ccc(F)cc1)c1ccccc1)c1ccccc1 | 4.16 |
| Cc1ccc(Oc2ccc(NC(=O)CNc3ccccc3N3CCCC3=O)cc2)cc1 | 2.74 |
| CC(Oc1cccc(Cl)c1)C(=O)Nc1ccc2oc(-c3ccncc3)nc2c1 (stereo not given) | 6.74 |
| Cc1ccc(C(=O)Nc2ccc(S(=O)(=O)O)c3cc(S(=O)(=O)O)cc(S(=O)(=O)O)c23)cc1NC(=O)c1cccc(NC(=O)Nc2cccc(C(=O)Nc3cc(C(=O)Nc4ccc(S(=O)(=O)O)c5cc(S(=O)(=O)O)cc(S(=O)(=O)O)c45)ccc3C)c2)c1 [SURAMIN] | 39.2 |
| O=C(C1CCN(c2cc(-n3cccc3)ncn2)CC1)N1CCc2ccccc2C1 | 10 |
| Cc1nnc(NCc2cccc(Cl)c2)c2ccccc12 | 3.34 |
| O=C(Nc1cnc2ccccc2c1)c1cccc(-n2cnnn2)c1 | 4.47 |
| OCc1ccc(-c2cncc(Nc3cccc(Cl)c3)c2)cc1 | 4.13 |
| COc1cccc2c(C)nc(N=C(N)N)nc12.O=C(O)C(F)(F)F.O=C(O)C(F)(F)F | 2.56 |
| COc1ccc2nc(C)cc(OCC(=O)Nc3ccccc3OC)c2c1 | 0.63 |
| CC(C)(C)OC(=O)N1CCC(Cn2nc(-c3cnc4ccccc4c3)c3c(N)ncnc32)CC1 | 2.29 |
| O=C(NCCN1CCCC1)c1cc(NCCN2CCOCC2)nc2ccc(Cl)cc12 | 2.97 |
| c1cc(C2=NCCN2)cc(-c2cc(-c3ccc(C4=NCCN4)cc3)no2)c1 | 2.32 |
| Cl.O[C@@H](c1cc(C(F)(F)F)nc2c(C(F)(F)F)cccc12)[C@H]1CCCCN1 | 6.48 |
| CC(Oc1ccccc1)C(=O)Nc1nc(-c2ccccn2)cs1 (stereo not given) | -0.26 |
